# Source: the supplement of paper PMC8728848
# The sample as a whole holds a higher share of the strongest signals than the screen did.
# Tests used:
# Assay in all cases: glycan array binding signal (z-score within array); higher = stronger binding
# Settings in all cases: glycan notation: IUPAC condensed, linker removed
# [1] = biological target: Fuc(a1-2)Gal(b1-3)GlcNAc(b1-2)Man(a1-3)[Fuc(a1-2)Gal(b1-3)GlcNAc(b1-2)Man(a1-6)]Man(b1-4)GlcNAc(b1-4)GlcNAc
# Procedure, shortened: (§1)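 From the Consortium for Functional Glycomics database, 3228 arrays were curated, keeping only those whose protein sequence was available. Binding is given as a within-array Z-score averaged across arrays sharing a protein sequence and across linkers. Negative Z-scores can be read as non-binding.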
# [2] = biological target: Fuc(a1-2)Gal(b1-3)[Fuc(a1-4)]GlcNAc(b1-2)Man(a1-3)[Fuc(a1-2)Gal(b1-3)[Fuc(a1-4)]GlcNAc(b1-2)Man(a1-3)]Man(b1-4)GlcNAc(b1-4)GlcNAc
# Procedure, shortened: as §1
# [3] = biological target: Fuc(a1-2)Gal(b1-4)GlcNAc(b1-3)Gal(b1-4)GlcNAc(b1-2)Man(a1-3)[Fuc(a1-2)Gal(b1-4)GlcNAc(b1-3)Gal(b1-4)GlcNAc(b1-2)Man(a1-6)]Man(b1-4)GlcNAc(b1-4)GlcNAc
# Procedure, shortened: as §1
# [4] = biological target: Fuc(a1-2)Gal(b1-4)GlcNAc(b1-3)GalNAc
# Procedure, shortened: as §1
# [5] = biological target: Fuc(a1-2)Gal6S(b1-3)GlcNAc6S
# Procedure, shortened: as §1
# [6] = biological target: Fuc(a1-2)[Gal(a1-3)]Gal
# Procedure, shortened: as §1
# [7] = biological target: Fuc(a1-2)[Gal(a1-3)]Gal(b1-3)GlcNAc(b1-2)Man(a1-3)[Fuc(a1-2)[Gal(a1-3)]Gal(b1-3)GlcNAc(b1-2)Man(a1-6)]Man(b1-4)GlcNAc(b1-4)GlcNAc
# Procedure, shortened: as §1
# [8] = biological target: Fuc(a1-3)[Gal(b1-4)]GlcNAc(b1-3)Gal(b1-4)[Fuc(a1-3)]GlcNAc
# Procedure, shortened: as §1
# [9] = biological target: Fuc(a1-3)[GalNAc(b1-4)]GlcNAc6S
# Procedure, shortened: as §1
# [10] = biological target: Gal(a1-4)Gal(b1-4)GlcNAc
# Procedure, shortened: as §1
# [11] = biological target: Gal(b1-3)GlcNAc(b1-2)[Gal(b1-3)GlcNAc(b1-6)]Man(a1-6)[Gal(b1-3)GlcNAc(b1-2)Man(a1-3)]Man(b1-4)GlcNAc(b1-4)GlcNAc
# Procedure, shortened: as §1
# [12] = biological target: Gal(b1-3)GlcNAc(b1-3)Gal(b1-3)GlcNAc
# Procedure, shortened: as §1
# [13] = biological target: Gal(b1-3)GlcNAc(b1-3)Gal(b1-4)Glc
# Procedure, shortened: as §1
# [14] = biological target: Gal(b1-3)[GlcNAc(b1-6)]GalNAc
# Procedure, shortened: as §1
# [15] = biological target: Gal(b1-4)GlcNAc(b1-2)Man(a1-3)[Gal(b1-4)GlcNAc(b1-2)Man(a1-6)]Man(b1-4)GlcNAc(b1-4)GlcNAc
# Procedure, shortened: as §1
# [16] = biological target: Gal(b1-4)GlcNAc(b1-2)Man(a1-3)[Gal(b1-4)GlcNAc(b1-2)Man(a1-6)][GlcNAc(b1-4)]Man(b1-4)GlcNAc(b1-4)[Fuc(a1-6)]GlcNAc
# Procedure, shortened: as §1
# [17] = biological target: Gal(b1-4)GlcNAc(b1-3)Gal(b1-3)GalNAc
# Procedure, shortened: as §1
# [18] = biological target: Gal(b1-4)GlcNAc(b1-3)Gal(b1-4)GlcNAc(b1-3)Gal(b1-4)GlcNAc(b1-3)Gal(b1-4)GlcNAc(b1-2)Man(a1-3)[Gal(b1-4)GlcNAc(b1-3)Gal(b1-4)GlcNAc(b1-3)Gal(b1-4)GlcNAc(b1-3)Gal(b1-4)GlcNAc(b1-2)Man(a1-6)]Man(b1-4)GlcNAc(b1-4)GlcNAc
# Procedure, shortened: as §1
# [19] = biological target: Gal(b1-4)GlcNAc(b1-3)Gal(b1-4)GlcNAc(b1-3)Gal(b1-4)GlcNAc(b1-3)Gal(b1-4)GlcNAc(b1-2)Man(a1-3)[Gal(b1-4)GlcNAc(b1-3)Gal(b1-4)GlcNAc(b1-3)Gal(b1-4)GlcNAc(b1-3)Gal(b1-4)GlcNAc(b1-2)Man(a1-6)]Man(b1-4)GlcNAc(b1-4)[Fuc(a1-6)]GlcNAc
# Procedure, shortened: as §1
# [20] = biological target: Gal(b1-4)GlcNAc(b1-3)Gal(b1-4)GlcNAc(b1-3)Gal(b1-4)GlcNAc(b1-3)Gal(b1-4)GlcNAc(b1-3)Gal(b1-4)GlcNAc(b1-2)Man(a1-3)[Gal(b1-4)GlcNAc(b1-3)Gal(b1-4)GlcNAc(b1-3)Gal(b1-4)GlcNAc(b1-3)Gal(b1-4)GlcNAc(b1-3)Gal(b1-4)GlcNAc(b1-2)Man(a1-6)]Man(b1-4)GlcNAc(b1-4)[Fuc(a1-6)]GlcNAc
# Procedure, shortened: as §1
# [21] = biological target: Gal(b1-4)GlcNAc(b1-3)[Fuc(a1-3)GlcNAc(b1-6)]Gal(b1-4)Glc
# Procedure, shortened: as §1
# [22] = biological target: Gal(b1-4)GlcNAc(b1-3)[Gal(b1-4)GlcNAc(b1-6)]Gal(b1-4)GlcNAc
# Procedure, shortened: as §1
# [23] = biological target: Gal(b1-4)GlcNAc6P
# Procedure, shortened: as §1
# [24] = biological target: Gal3S(b1-4)Glc6S
# Procedure, shortened: as §1
# [25] = biological target: Gal3S(b1-4)[Fuc(a1-3)]GlcNAc6S
# Procedure, shortened: as §1
# [26] = biological target: GalNAc(b1-3)GlcNAc
# Procedure, shortened: as §1
# [27] = biological target: GalNAc3S(b1-4)[Fuc(a1-3)]GlcNAc
# Procedure, shortened: as §1
# [28] = biological target: GlcA3S(b1-3)Gal(b1-4)GlcNAc(b1-3)Gal(b1-4)Glc
# Procedure, shortened: as §1
# [29] = biological target: GlcNAc(b1-3)Gal(b1-4)GlcNAc(b1-2)[GlcNAc(b1-3)Gal(b1-4)GlcNAc(b1-6)]Man(a1-6)[GlcNAc(b1-3)Gal(b1-4)GlcNAc(b1-2)Man(a1-3)]Man(b1-4)GlcNAc(b1-4)GlcNAc
# Procedure, shortened: as §1
# [30] = biological target: GlcNAc(b1-3)Gal(b1-4)GlcNAc(b1-6)[Gal(b1-3)]GalNAc
# Procedure, shortened: as §1
binder,measurement,setting,value
Clec18C (Homo sapiens) (protein) MLHPETSPGRGHLLAVLLALLGTAWAEVWPPQLQEQAPMAGALNRKESFLLLSLHNRLRSWVQPPAADMRRLDWSDSLAQLAQARAALCGTPTPSLASGLWRTLQVGWNMQLLPAGLVSFVEVVSLWFAEGQRYSHAAGECARNATCTHYTQLVWATSSQLGCGRHLCSAGQAAIEAFVCAYSPRGNWEVNGKTIVPYKKGAWCSLCTASVSGCFKAWDHAGGLCEVPRNPCRMSCQNHGRLNISTCHCHCPPGYTGRYCQVRCSLQCVHGRLREEECSCVCDIGYGGAQCATKVHFPFHTCDLRIDGDCFMVSSEADTYYRARMKCQRKGGVLAQIKSQKVQDILAFYLGRLETTNEVIDSDFETRNFWIGLTYKTAKDSFRWATGEHQAFTSFAFGQPDNHGFGNCVELQASAAFNWNNQRCKTRNRYICQFAQEHISRWGPGS,glycan array binding signal (z-score),[1],3.46
same,glycan array binding signal (z-score),[2],0.055
same,glycan array binding signal (z-score),[3],0.124
same,glycan array binding signal (z-score),[4],3.79
same,glycan array binding signal (z-score),[5],-0.032
same,glycan array binding signal (z-score),[6],-0.382
same,glycan array binding signal (z-score),[7],-0.479
same,glycan array binding signal (z-score),[8],-0.261
same,glycan array binding signal (z-score),[9],0.313
same,glycan array binding signal (z-score),[10],1.24
same,glycan array binding signal (z-score),[11],-0.547
same,glycan array binding signal (z-score),[12],-0.443
same,glycan array binding signal (z-score),[13],-0.457
same,glycan array binding signal (z-score),[14],4.42
same,glycan array binding signal (z-score),[15],5.03
same,glycan array binding signal (z-score),[16],1.07
same,glycan array binding signal (z-score),[17],5.75
same,glycan array binding signal (z-score),[18],1.91
same,glycan array binding signal (z-score),[19],-0.276
same,glycan array binding signal (z-score),[20],3.34
same,glycan array binding signal (z-score),[21],-0.356
same,glycan array binding signal (z-score),[22],7.63
same,glycan array binding signal (z-score),[23],5.02
same,glycan array binding signal (z-score),[24],-0.387
same,glycan array binding signal (z-score),[25],-0.116
same,glycan array binding signal (z-score),[26],3.98
same,glycan array binding signal (z-score),[27],-0.342
same,glycan array binding signal (z-score),[28],-0.395
same,glycan array binding signal (z-score),[29],-0.368
same,glycan array binding signal (z-score),[30],-0.398
